Screening results from PubChem BioAssay.
Cruzain Triton: blocks cruzain activity in presence of Triton detergent. P25779. purified cruzain, Z-FR-AMC fluorescence, 0.01% Triton. Potency, µM, usual class: inhibitors. 200,000 compounds, 0.43% hits. AID 1478; further: nearly all actives have a fitted effect of over 40% in size
Target sequence (P25779 123-467 limits assumed): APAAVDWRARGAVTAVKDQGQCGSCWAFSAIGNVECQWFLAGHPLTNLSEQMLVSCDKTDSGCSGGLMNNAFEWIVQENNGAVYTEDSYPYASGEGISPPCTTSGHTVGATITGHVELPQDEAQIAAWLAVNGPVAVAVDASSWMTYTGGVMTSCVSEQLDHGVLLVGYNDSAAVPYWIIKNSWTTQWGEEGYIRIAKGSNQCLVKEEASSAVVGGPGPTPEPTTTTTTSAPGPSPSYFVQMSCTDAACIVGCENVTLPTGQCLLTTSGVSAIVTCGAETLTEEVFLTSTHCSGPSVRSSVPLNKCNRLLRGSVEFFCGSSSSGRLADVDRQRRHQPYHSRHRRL
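Compounds were screened in titration against cruzain (1.5 nM) with 0.01% Triton X-100 to counter colloidal aggregation. Activity was the AMC fluorescence increase over 60 s after adding 2 uM Z-FR-AMC at pH 5.5.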
Cruzain inh noDet: cruzain (T. cruzi) inhibition without detergent; P25779; purified cruzain, Z-FR-AMC fluorescence, no detergent; Potency, µM, hits mostly inhibitors; 200,000 compounds, 2.3% hits; AID 1476; further: nearly all actives have a fitted effect of over 40% in size
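Detergent-free condition (0.00005% Triton X-100) in acetate buffer pH 5.5 with DTT. 1.5 nM enzyme and compound were pre-mixed 15 min, then 2 uM Z-FR-AMC substrate added; reaction progress from fluorescence change between first and third reads (60 s).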
A number is an active result; - = inactive; ? = inconclusive. Most compounds without a hit are left out; they make up all but 2.6% or so of the library. The call rests on the fitted dose curve; in most records, active means well fitted curve in the direction sought with a large enough effect; inconclusive means small, poorly fitted or top-dose-only effect, or another doubt; inactive means no such curve, though single readings can be large; an effect the other way counts as inactive or inconclusive.

SMILES	Cruzain Triton	Cruzain inh noDet
O=C(/C=C/c1ccccc1)Nc1ccc(N2CCCCC2)cc1	-	-
N=C1/C(=C\c2ccc(-c3cc(Cl)cc(Cl)c3)o2)C(=O)N=C2SC=C(c3ccccc3)N12	-	2.5µM
CCc1ccc(NC(=O)CS(=O)CC(=O)NC(C)CCc2ccco2)cc1 (stereo not given)	-	25µM
CCOc1ccccc1Nc1sc(C(=O)c2ccccc2)c(N)c1S(=O)(=O)c1ccc(C)cc1	-	?
CCOc1ccc(Nc2sc(C(=O)c3ccc(F)cc3)c(N)c2S(=O)(=O)c2ccc(C)cc2)cc1	-	-
CC(C)(C)c1ccc(-c2nnc(SCC(=O)c3ccc4c(c3)OCCO4)o2)cc1	-	-
Cc1ccc(C(=O)c2cn(CC(=O)Nc3ccc(C(C)C)cc3)c3nc(C)ccc3c2=O)cc1	-	-
COc1ccc(OC)c(N2Cc3ccccc3C2)c1	-	?
Cc1cccc2c1N(C(=O)c1ccco1)C(C)(C)c1ssc(=S)c1-2	-	-
COc1ccc(Cc2ccc3[nH]c(=O)cc(C)c3c2)cc1S(=O)(=O)O	-	-
O=C(O)C(Cc1ccccc1)N1C(=O)/C(=C/c2ccccc2)SC1=S (stereo not given)	-	-
O=C1Nc2ccccc2C1=Nc1cccc2ncccc12	-	-
Cc1cc(C)cc(N2C(=O)CS(=O)(=O)C23C(=O)N(C)c2ccccc23)c1 (stereo not given)	-	-
COc1cccc(OC)c1C(=O)Nc1nc2c(s1)CCc1ccccc1-2	-	-
CCc1c(C)sc2c1CCN(Cc1cccc(OC)c1)C2c1ccccc1 (stereo not given)	-	-
CN(C)c1ccc(NC(=O)c2ccc([N+](=O)[O-])cc2Cl)cc1	-	?
Cc1ccc(Cl)cc1Nc1sc(C(=O)c2ccccc2)c(N)c1S(=O)(=O)c1ccccc1	-	?
CN(C)C=O	-	-
COc1ccc(OCCn2cc(/C=N/NC(=O)c3ccncc3)c3ccccc32)cc1	-	?
COc1cccc(-c2cc(NCc3cccc(C)c3)ncn2)c1	-	-
CCc1cccc(N2C(=O)CS(=O)(=O)C23C(=O)N(Cc2ccc(F)cc2)c2ccc(C)cc23)c1 (stereo not given)	-	?
CCCCOC(=O)CCN1C(=O)/C(=C2\SC(=S)N(CCC(=O)OCCCC)C2=O)SC1=S	-	13µM
N#Cc1ccccc1NC(=O)C(=O)NCC(c1cccnc1)N1CCc2ccccc21 (stereo not given)	-	-
O=C(NN1CCOCC1)c1cc(-c2cccs2)nc2ccccc12	-	-
COc1cccc(C(=O)c2sc(Nc3ccc(F)c(Cl)c3)nc2N)c1	-	-
SMILES	Cruzain Triton	Cruzain inh noDet
CC(C)CC(C(=O)OCC(=O)Nc1cccc(Cl)c1)N1C(=O)C2CC=CCC2C1=O (stereo not given)	14µM	-
CCn1c(=O)n(-c2ccc3c(c2)OCO3)c2nc(-c3ccc(C(C)C)cc3)nc(C(N)=O)c21	-	-
O=C(NC1c2ccccc2-c2ccccc21)c1ccco1	-	-
CCOC(=O)c1c(NC(=O)C2=C(C)NC(=S)NC2c2ccc(C)cc2)sc(C)c1C (stereo not given)	-	20µM
O=C(Nc1ccccc1N1CCCC1)c1cccc(-c2cc3ccccc3oc2=O)c1	-	25.1µM
Cc1nc(-n2nc(C)c(CCC(C)C)c2C)sc1C(=O)Nc1ccc(Br)cc1	-	-
Cc1noc(C)c1-c1nc(NCc2cccs2)c2ccccc2n1	-	-
CCc1cccc(N2C(=O)CS(=O)(=O)C23C(=O)N(Cc2ccccc2)c2ccc(C)cc23)c1 (stereo not given)	-	1.6µM
Cc1cccc(NC(=O)CN2c3ccccc3S(=O)(=O)c3ccccc32)c1C	-	-
CCOC(=O)C(Sc1cc(C)nc(N)n1)C(C)=O (stereo not given)	-	-
Cc1cc(C)c(NC(=O)CN2C(=O)c3cccnc3Oc3ccc(C)cc32)c(C)c1	-	?
O=C(COC(=O)CNC(=O)c1ccc(Cl)cc1)Nc1ncc(C(F)(F)F)cc1Cl	7.9µM	4µM
COc1ccccc1-c1noc(-c2ccc(N3CCC(C)CC3)c([N+](=O)[O-])c2)n1	-	-
CS(=O)(=O)N1CCN(c2ccccc2NC(=O)c2ccc(Cl)cc2)CC1	-	-
O=C(NC(=S)Nc1nc2c(s1)CSc1ccccc1-2)c1ccccc1	-	7.9µM
O=c1cc(-c2ccccc2)nc2nc(-c3ccco3)[nH]n12	-	0.398µM
COc1cccc(NC(=O)C(OC(=O)/C=C/c2ccc3c(c2)OCO3)c2ccccc2)c1 (stereo not given)	-	20µM
Cc1ccc(CNC(=O)c2cc3c(s2)-c2ccc(Cl)cc2SC3)cc1	-	13µM
CNC(=S)N/N=C/c1cn(CCOc2ccccc2OC)c2ccccc12	-	32µM
CCOc1ccc(C(=O)N2CCc3cc(OC)c(OC)cc3C2COc2ccc3c(C)cc(=O)oc3c2)cc1OCC (stereo not given)	-	-
CCOc1ccccc1Nc1sc(C(=O)c2ccc(Cl)cc2)c(N)c1S(=O)(=O)c1ccccc1	-	3.2µM
COc1cccc(OCCn2cc(/C=N/NC(=O)c3ccncc3)c3ccccc32)c1	-	?
Cc1ccc(N2C(=O)CS(=O)(=O)C23C(=O)N(Cc2cccc(F)c2)c2ccccc23)cc1Cl (stereo not given)	-	2µM
CCOc1ccc(CCNC(=O)CSc2nnnn2-c2ccccc2)cc1OCC	-	?
Cc1ccc2nc(SCc3nnc(-c4ccccc4)o3)[nH]c2c1	-	-
SMILES	Cruzain Triton	Cruzain inh noDet
O=C(Nc1ccc(Br)cn1)c1cccc(-c2cc3ccccc3oc2=O)c1	-	?
N#C/C(=C(/O)CSc1ccccc1C(=O)O)c1nc2ccccc2s1	-	-
CCN(CC)C(=O)C(=O)c1cccn1-c1cccc(-n2cccc2C(=O)C(=O)N(CC)CC)c1C#N	-	?
O=C(/C=C/c1ccc(Cl)cc1Cl)c1nc2ccccc2[nH]1	-	7.9µM
Cc1ccccc1CN1C(=O)C2(c3ccccc31)N(c1ccccc1)C(=O)CS2(=O)=O (stereo not given)	-	-
COc1ccc(NC(=O)CN2C(=O)C(C)N=C(c3ccccc3)c3ccccc32)cc1OC (stereo not given)	-	?
Cc1ccc2[nH]c3c(c2c1)CC/C(=C/c1ccccc1)C3=O	-	13µM
Cc1ccc(C(O)C2=CCCC2=O)cc1 (stereo not given)	-	-
O=C(Nc1ccc(Cl)cc1)Nc1ccc(N2CCCC2)c(S(=O)(=O)Nc2ccccc2Cl)c1	-	?
CCCCOC(=O)CCn1[nH]c(=O)c2ccccc2c1=O	-	-
COc1ccc(NC(=O)CSc2nnc(N)s2)cc1	-	-
Cc1cc(C)c(NC(=O)Cn2nc3c(cc2=O)CCCC3)c(C)c1	-	-
O=C(NCc1ccccc1Cl)c1cc2c(s1)-c1ccc(Cl)cc1SC2	-	10µM
N#Cc1c(NC(=S)NC(=O)c2ccccc2)sc2c1CCN(CCc1ccccc1)C2	-	16µM
Nc1ccc(-c2nc3ccccc3[nH]2)cc1	-	-
Cc1nc(NC(=O)c2cccc(-c3cc4ccccc4oc3=O)c2)ccc1Br	-	20µM
O=[N+]([O-])c1ccc(N2CCCC2)cc1N/N=C1\CN2CCC1CC2	?	25µM
CC(C)CCn1c(=O)c2sccc2n2c(CCCC(=O)NC(C)c3ccccc3)nnc12 (stereo not given)	-	-
Cc1ccc2nc(-c3ccc(N)cc3)sc2c1S(=O)(=O)O	35µM	20µM
COC(=O)c1ccc(C(=O)NC(=S)Nc2nc3c(s2)CC(C)CC3)cc1 (stereo not given)	-	-
CCOC(=O)NC(=O)c1cn(CCN(C)C)c(=O)[nH]c1=O	-	-
Cc1ccc(C(=O)NCC(=O)OCC(=O)Nc2ccc(Cl)cc2C(F)(F)F)cc1C	14µM	?
CCOC(=O)c1c(Nc2ccccc2)sc(/C=C2\C=Nc3ccccc32)c1O	-	-
